Experimental data taken from PubChem BioAssay (NCATS).
Results filed as inconclusive are left out. Calls of active or inactive are those of the source. Unless noted, calls follow the shape of the dose curve; as a rule, active = well fitted curve in the direction sought with a large enough effect; inconclusive = small, poorly fitted or top-dose-only effect, or another doubt; inactive = no such curve, though single readings can be large; an effect the other way counts as inactive or inconclusive.

How the values were obtained:
[1] = target: Pyruvate kinase PKM (Homo sapiens) (UniProt P14618); assay: qHTS Assay for Activators of Human Muscle Pyruvate Kinase (AID 954; active = well fitted curve in the direction sought with a large enough effect, not every such curve was filed as active)
Procedure, shortened: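 Screening used highly purified human pyruvate kinase M2 under submaximal activity, with PEP at its Km and ADP below Km. After an hour at room temperature, ATP was read by luciferase luminescence.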

[2] = MultiTox-Fluor Cytotoxicity Assay - LYMP1-002 - Live Cells (AID 955);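 also: cells exposed to compound for 16 hours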; also: potency is read from the fitted curve at half-maximal effect
Procedure, shortened: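 LYMP1-002 lymphoblastoid cells; 2500 cells/well; 16 hr compound exposure, 37 C; MultiTox-Fluor reagent 60 min RT; live-cell fluorescence Ex/Em=405/510; qHTS concentration-response, Hill-equation AC50; tetraoctylammonium bromide positive control.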

[3] = MultiTox-Fluor Cytotoxicity Assay - LYMP1-002 - Dead Cells (AID 960); also: nearly all actives have a fitted effect of over 60% in size; also: potency is read from the fitted curve at half-maximal effect
Procedure, shortened: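 Readout: fluorescence at 485/520 from cell-impermeant bis-AAF-R110 cleaved by proteases leaking from damaged cells. LYMP1-002 lymphoblastoid line, 16 hr compound treatment at 37 C, concentration-response in qHTS format; Hill-equation AC50 values.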

[4] = MultiTox-Fluor Cytotoxicity Assay - LYMP1-003 - Dead Cells (AID 961);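 also: cells exposed to compound for 16 h at 37 °C; nearly all actives have a fitted effect of over 70% in size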; also: potency is read from the fitted curve at half-maximal effect
Procedure, shortened: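 Acute toxicity is scored as increased dead-cell protease activity in human lymphoblastoid LYMP1-003 cells after 16 h compound exposure in complete culture medium. Activity is normalized to DMSO basal and 15 uM tetraoctylammonium bromide as full response.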

[5] = Cell Viability - LYMP1-003 - Assay at 24 hr (AID 963); also: potency is read from the fitted curve at half-maximal effect
Procedure, shortened: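 CellTiter-Glo luminescence (intracellular ATP) read after 24 hr, 37 C compound exposure of 2500 LYMP1-003 human lymphoblastoid cells/well in complete medium; qHTS concentration series; AC50 via standard Hill equation.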

[6] = Cell Viability - LYMP1-003 - Assay at 40 hr (AID 964); also: nearly all actives have a fitted effect of over 60% in size; also: potency is read from the fitted curve at half-maximal effect
Procedure, shortened: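 LYMP1-003 lymphoblastoid cells, 2500/well; 5 hr preincubation, 40 hr compound exposure, 37 C; CellTiter-Glo 30 min RT; luminescence; Hill-fit AC50. Positive control tetraoctylammonium bromide.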

[7] = Cell Viability - LYMP2-003 (AID 965);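 also: cells exposed to compounds for 24 h before reading; nearly all actives have a fitted effect of over 50% in size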; also: potency is read from the fitted curve at half-maximal effect
Procedure, shortened: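 Seed 2500 lymphoblastoid cells/well; incubate 5 hr, 37 C; add compounds; incubate 24 hr, 37 C; add CellTiter-Glo, 30 min RT; read luminescence. AC50 from Hill fit.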

[8] = Cell Viability - LYMP2-004 (AID 966); also: nearly all actives have a fitted effect of over 65% in size; also: potency is read from the fitted curve at half-maximal effect
Procedure, shortened: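 Luminescent ATP read-out (CellTiter-Glo, 30 min RT) after 24 hr compound exposure at 37 C; 2500 lymphoblastoid cells/well, complete medium. Decrease in ATP = cytotoxicity; AC50 from standard Hill model.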

[9] = Cell Viability - LYMP2-005 (AID 967); also: potency is read from the fitted curve at half-maximal effect
Procedure, shortened: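 Acute cytotoxicity is scored as a concentration-dependent drop in intracellular ATP in human lymphoblastoid LYMP2-005 cells after 24 h compound treatment. ATP is quantified by luciferase luminescence, and AC50 is derived by Hill-equation modelling.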

[10] = Cell Viability - LYMP2-009 (AID 968); also: nearly all actives have a fitted effect of over 55% in size; also: potency is read from the fitted curve at half-maximal effect
[11] = Cell Viability - LYMP2-011 (AID 969); also: nearly all actives have a fitted effect of over 60% in size; also: potency is read from the fitted curve at half-maximal effect
Procedure, shortened: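 Luminescent ATP read-out (CellTiter-Glo, 30 min RT) after 24 hr compound exposure at 37 C in human lymphoblastoid cells, 2500 cells/well. Decreasing ATP indicates cytotoxicity; AC50 from standard Hill fit.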

[12] = Cell Viability - LYMP2-013 (AID 970); also: nearly all actives have a fitted effect of over 55% in size; also: potency is read from the fitted curve at half-maximal effect
Procedure, shortened: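 CellTiter-Glo luminescence (cellular ATP) read after 30 min at RT. Cells: human lymphoblastoid line, 2500/well, 24 hr compound exposure at 37 C. Tetraoctylammonium bromide positive control; AC50 via standard Hill fit of qHTS titrations.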

[13] = Cell Viability - LYMP2-015 (AID 971); also: nearly all actives have a fitted effect of over 55% in size; also: potency is read from the fitted curve at half-maximal effect
Procedure, shortened: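 qHTS cytotoxicity: 2500 cells/well, 5 hr 37 C, compound 24 hr 37 C, CellTiter-Glo 30 min RT, luminescence. Loss of ATP = toxicity; AC50 via standard Hill fit.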

[14] = Cell Viability - LYMP2-017 (AID 972); also: nearly all actives have a fitted effect of over 55% in size; also: potency is read from the fitted curve at half-maximal effect
Procedure, shortened: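 Luminescent ATP read-out (CellTiter-Glo, 30 min RT) reports viable cell number. Cells: human lymphoblastoid line, 2500 per well, 5 hr preincubation, 24 hr compound exposure at 37 C. AC50 is derived from qHTS concentration-response data using the standard Hill model.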

[15] = Cell Viability - LYMP2-019 (AID 973); also: nearly all actives have a fitted effect of over 55% in size; also: potency is read from the fitted curve at half-maximal effect
Procedure, shortened: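 qHTS, 1536-well; 2500 cells/well; 5 hr pre-incubation, 24 hr compound exposure, 37 C; CellTiter-Glo added, 30 min RT; luminescence read; AC50 via standard Hill equation.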

[16] = Cell Viability - LYMP2-021 (AID 974); also: potency is read from the fitted curve at half-maximal effect
Procedure, shortened: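 ATP luminescence (CellTiter-Glo, 30 min RT) after 24 h compound exposure at 37 C; 2500 human lymphoblastoid cells/well, 5 h settle beforehand. Cytotoxicity = concentration-dependent ATP drop, AC50 by Hill fit.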

[17] = Cell Viability - LYMP2-023 (AID 975); also: nearly all actives have a fitted effect of over 55% in size; also: potency is read from the fitted curve at half-maximal effect
Procedure, shortened: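 CellTiter-Glo luminescence after 30 min at room temperature; decrease in intracellular ATP reflects toxicity. Cells: human lymphoblastoid line, 2500/well, 24 hr compound exposure at 37 C. AC50 fitted to standard Hill equation from concentration-response.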

[18] = Cell Viability - LYMP2-002 (AID 977); also: potency is read from the fitted curve at half-maximal effect
Procedure, shortened: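 Human lymphoblastoid cells (2500/well) in complete medium were preincubated 5 hr at 37 C, then exposed to compounds for 24 hr at 37 C. Intracellular ATP was read by CellTiter-Glo luminescence; AC50 came from Hill-equation concentration-response fits.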

[19] = Cell Viability - LYMP2-006 (AID 978); also: nearly all actives have a fitted effect of over 60% in size; also: potency is read from the fitted curve at half-maximal effect
Procedure, shortened: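 Cells are seeded at 2500 per well and rested 5 hr at 37 C. Compounds are added across a concentration series for 24 hr at 37 C, after which ATP is quantified by luciferase luminescence.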

[20] = MultiTox-Fluor Cytotoxicity Assay - LYMP1-003 - Live Cells (AID 962);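 also: cells exposed to compound for 16 hours at 37 °C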; also: potency is read from the fitted curve at half-maximal effect
Procedure, shortened: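 Readout: live-cell fluorescence (Ex/Em=405/510) from GF-AFC cleavage after 60 min MultiTox-Fluor reagent at room temperature. Lymphoblastoid LYMP1-003 cells, 16 hr compound treatment, 37 C. Concentration-response fitted to standard Hill equation for AC50.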

Measured: Potency

Sequence of Pyruvate kinase PKM (Homo sapiens) (P14618 whole entry, looked up): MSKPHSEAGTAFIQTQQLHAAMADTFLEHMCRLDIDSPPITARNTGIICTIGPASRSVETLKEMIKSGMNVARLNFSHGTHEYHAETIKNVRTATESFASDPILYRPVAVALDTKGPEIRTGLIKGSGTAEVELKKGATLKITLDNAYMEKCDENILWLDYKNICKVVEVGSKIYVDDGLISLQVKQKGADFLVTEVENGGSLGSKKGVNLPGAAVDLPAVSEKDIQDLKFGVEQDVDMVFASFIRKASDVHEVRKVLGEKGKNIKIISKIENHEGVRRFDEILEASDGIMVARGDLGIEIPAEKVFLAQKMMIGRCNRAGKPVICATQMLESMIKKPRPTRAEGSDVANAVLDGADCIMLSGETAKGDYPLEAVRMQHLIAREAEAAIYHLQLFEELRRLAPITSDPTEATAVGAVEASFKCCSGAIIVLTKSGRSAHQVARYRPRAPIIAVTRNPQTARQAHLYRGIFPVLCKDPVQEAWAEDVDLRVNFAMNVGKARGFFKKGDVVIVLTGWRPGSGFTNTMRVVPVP

O=C1NC(c2cccc([N+](=O)[O-])c2)=CCN1c1ccccc1O
inactive: [1]

C[N+](C)(C)CCO
inactive: [1]

Nc1ccc(O)cc1
active: [2] 25.1 µM | [3] 31.6 µM | [4] 50.1 µM | [5] 50.1 µM | [6] 39.8 µM | [7] 25.1 µM | [8] 25.1 µM | [9] 25.1 µM | [10] 31.6 µM | [11] 39.8 µM | [12] 50.1 µM | [13] 31.6 µM | [14] 39.8 µM | [15] 39.8 µM | [16] 31.6 µM | [17] 50.1 µM | [18] 39.8 µM | [19] 50.1 µM

COc1cc(C=O)ccc1O
not listed: [1]
inactive: all other assays above

Oc1ccccc1
not listed: [1]
inactive: all other assays above

OCc1c[nH]c2ccccc12
not listed: [1]
inactive: all other assays above

O=C(Oc1ccccc1)c1ccccc1O
not listed: [1]
inactive: all other assays above

Cc1cc(C(C)(C)C)c(O)c(C(C)(C)C)c1
not listed: [1] | [3]
inactive: all other assays above

CC(C)(c1ccc(O)cc1)c1ccc(O)cc1
not listed: [1]
inactive: all other assays above

CCCC(=O)c1cc(O)c(O)cc1O
not listed: [1] | [6] | [7] | [8] | [14]
inactive: all other assays above

Brc1ccc([C@H]2CN3CCSC3=N2)cc1
inactive: [1]

CN(C)c1cc2c(Nc3ccc4c(cnn4Cc4ccccc4)c3)ncnc2cn1
inactive: [1]

CC(C)(C)c1ccc(O)c(O)c1
active: [6] 25.1 µM | [7] 50.1 µM | [10] 39.8 µM | [12] 39.8 µM | [13] 31.6 µM | [14] 39.8 µM | [15] 39.8 µM | [16] 31.6 µM | [19] 50.1 µM
inactive: [2] | [3] | [20] | [5]

Cc1ccc(O)cc1
not listed: [1] | [3]
inactive: all other assays above

C1=CC2C3C=CC(C3)C2C1 (configuration not stated)
not listed: [1] | [8]
inactive: all other assays above

c1ccc2occc2c1
not listed: [1]
inactive: all other assays above

NC(N)=NCCCCN=C(N)N
inactive: [1]

Nc1c2ccccc2nc2ccccc12
active: [3] 7.94 µM | [4] 15.8 µM | [5] 25.1 µM | [6] 20 µM | [7] 25.1 µM | [8] 12.6 µM | [10] 10 µM | [11] 12.6 µM | [12] 12.6 µM | [13] 10 µM | [14] 15.8 µM | [15] 10 µM | [16] 12.6 µM | [17] 12.6 µM | [18] 7.94 µM | [19] 20 µM
inactive: [2] | [20]

O=C(c1ccccc1)c1ccccc1
not listed: [1]
inactive: all other assays above

Cn1cnc2c(NCc3ccccc3)nc(NCCO)nc21
inactive: [1]

Nc1cccc2c(N)cccc12
not listed: [1]
inactive: all other assays above

O=C(NO)c1ccccc1
not listed: [1]
inactive: all other assays above

O=[N+]([O-])c1ccc(-c2nc(-c3ccc(F)cc3)c(-c3ccncc3)[nH]2)cc1
inactive: [1]

CCCCC(CC)COC(=O)c1ccccc1C(=O)O (configuration not stated)
not listed: [1]
inactive: all other assays above

Brc1ccccc1-c1ccccc1
not listed: [1]
inactive: all other assays above

CC(C)C(C)(C)C(C)(C)C(C)(C)S
not listed: [1] | [3] | [9]
inactive: all other assays above

COc1ccccc1N1CCN(CCN2C(=O)CC3(CCCC3)CC2=O)CC1
inactive: [1]

CCCCCCCCCCCCCCCC[n+]1ccccc1
active: [2] 12.6 µM | [3] 10 µM | [20] 31.6 µM | [5] 20 µM | [6] 10 µM | [7] 31.6 µM | [9] 15.8 µM | [10] 15.8 µM | [11] 20 µM | [12] 25.1 µM | [13] 15.8 µM | [14] 25.1 µM | [15] 20 µM | [16] 25.1 µM | [17] 39.8 µM | [18] 15.8 µM | [19] 12.6 µM

CC(C)N(CCC(=O)c1ccc2ccccc2c1)Cc1ccccc1
inactive: [1]

CC(=O)OC/C=C(C)/C=C/C=C(C)/C=C/C1=C(C)CCCC1(C)C
inactive: [2] | [3] | [4] | [20] | [5]
active: [13] 50.1 µM | [14] 50.1 µM
